Reference: PubChem BioAssay AID1159580 (chemical genetic matrix, 2015)
About 2,000 (36%) of roughly 5,500 compounds were called active. Not shown: some 18% with an inconclusive outcome. Cut-off read from the data, not from the text of the source: active = normalized growth mostly below about 0.91 (no sharp cut-off); inconclusive = no clear call, values can overlap the other calls; inactive = mostly above about 0.92. The list shows a part of the results.

Experiment: chemical genetic growth profiling, strain panel (AID 1159580);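 note: tested at 20 µM; growth read once vehicle control cultures reached saturation at 30 °C; 1 = growth at the plate median or of vehicle wells; lower values mean less growth of the strain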
Conditions: S. cerevisiae deletion strains, growth OD

Measured: normalized growth

COc1c(Cl)ccc(Cl)c1C(=O)O
inactive: locus YAL013W, strain DEP1, hits give low values 1.01 | locus YAL021C, strain ccr4, hits give low values 0.972 | locus YAL026C, strain drs2, hits give low values 0.988 | locus YAL030W, strain snc1, hits give low values 0.984 | locus YBL061C, strain skt5, hits give low values 0.977 | locus YBR009C, strain hhf1, hits give low values 0.988 | locus YBR021W, strain FUR4, hits give low values 1.02 | locus YBR023C, strain chs3, hits give low values 0.995 | locus YBR171W, strain sec66, hits give low values 0.977 | locus YBR229C, strain ROT2, hits give low values 0.999 | locus YBR231C, strain swc5, hits give low values 0.968 | locus YBR279W, strain paf1, hits give low values 0.982 | locus YCL011C, strain gbp2, hits give low values 0.981 | locus YCL016C, strain dcc1, hits give low values 0.986 | locus YCL029C, strain bik1, hits give low values 1.02 | locus YCL061C, strain MRC1, hits give low values 0.985 | locus YCL069W, strain vba3, hits give low values 0.984 | locus YCR088W, strain abp1, hits give low values 0.978 | locus YDL005C, strain med2, hits give low values 0.975 | locus YDL035C, strain GPR1, hits give low values 1.02 | locus YDL040C, strain nat1, hits give low values 0.977 | locus YDL074C, strain BRE1, hits give low values 1.04 | locus YDL101C, strain DUN1, hits give low values 1.01 | locus YDL134C, strain PPH21, hits give low values 1.01 | locus YDL185W, strain tfp1, hits give low values 1.02 | locus YDL192W, strain arf1, hits give low values 1.02 | locus YDR001C, strain nth1, hits give low values 0.985 | locus YDR069C, strain doa4, hits give low values 0.976 | locus YDR101C, strain arx1, hits give low values 1.01 | locus YDR137W, strain rgp1, hits give low values 1.01 | locus YDR150W, strain NUM1, hits give low values 1 | locus YDR159W, strain sac3, hits give low values 0.972 | locus YDR162C, strain NBP2, hits give low values 1.01 | locus YDR195W, strain ref2 0.919 | locus YDR297W, strain sur2, hits give low values 0.993 | locus YDR318W, strain mcm21, hits give low values 1.02 | locus YDR334W, strain swr1, hits give low values 0.979 | locus YDR335W, strain msn5, hits give low values 0.985 | locus YDR388W, hits give low values 1.01 | locus YDR392W, strain spt3, hits give low values 0.999 | locus YDR502C, strain sam2, hits give low values 1.01 | locus YEL003W, strain gim4, hits give low values 0.985 | locus YEL037C, strain rad23, hits give low values 0.985 | locus YEL061C, strain CIN8 (second series), hits give low values 0.973 | locus YEL061C, strain CIN8, hits give low values 0.997 | locus YER015W, strain faa2, hits give low values 0.981 | locus YER016W, strain bim1, hits give low values 0.985 | locus YER110C, hits give low values 1.02 | locus YER111C, strain swi4, hits give low values 0.96 | locus YER155C, strain BEM2 (second series), hits give low values 0.982 | locus YER155C, strain BEM2, hits give low values 1.01 | locus YER167W, strain BCK2, hits give low values 1.02 | locus YFR010W, strain ubp6, hits give low values 0.983 | locus YGL078C, strain dbp3, hits give low values 1.01 | locus YGL086W, strain mad1, hits give low values 1.01 | locus YGL167C, strain pmr1, hits give low values 0.984 | locus YGL173C, strain kem1, hits give low values 0.982 | locus YGL227W, strain vid30, hits give low values 0.97 | locus YGL240W, strain doc1, hits give low values 0.961 | locus YGL248W, strain PDE1, hits give low values 1.01 | locus YGL253W, strain hxk2, hits give low values 0.993 | locus YGR078C, strain PAC10, hits give low values 1.01 | locus YGR135W, strain pre9, hits give low values 1.02 | locus YGR229C, strain SMI1, hits give low values 1.04 | locus YGR252W, strain gcn5, hits give low values 1.02 | locus YHR013C, strain ard1, hits give low values 0.957 | locus YHR027C, strain rpn1, hits give low values 0.995 | locus YHR030C, strain SLT2, hits give low values 1.01 | locus YHR079C, strain IRE1 (second series), hits give low values 1.01 | locus YHR094C, strain hxt1, hits give low values 1.01 | locus YHR129C, strain ARP1, hits give low values 1.01 | locus YHR142W, strain chs7, hits give low values 0.979 | locus YHR200W, strain rpn10, hits give low values 1 | locus YIL066C, strain RNR3, hits give low values 1.04 | locus YIL073C, strain SPO22, hits give low values 1.09 | locus YIL125W, strain kgd1, hits give low values 1.01 | locus YIR030C, strain dcg1, hits give low values 1.01 | locus YJL092W, strain hpr5, hits give low values 0.987 | locus YJL095W, strain BCK1 (second series), hits give low values 0.99 | locus YJL095W, strain BCK1, hits give low values 1.02 | locus YJL115W, strain asf1, hits give low values 0.976 | locus YJL129C, strain trk1, hits give low values 0.976 | locus YJL134W, strain LCB3, hits give low values 1.01 | locus YJL154C, strain vps35, hits give low values 0.992 | locus YJL164C, strain tpk1, hits give low values 0.987 | locus YJL166W, strain qcr8, hits give low values 0.997 | locus YJL168C, strain set2, hits give low values 1.01 | locus YJL187C, strain SWE1 (second series), hits give low values 1.01 | locus YJL187C, strain SWE1, hits give low values 0.99
